From PubChem BioAssay AID624415 (National Center for Advancing Translational Sciences (NCATS), 2012) come the findings set out here.

Out of some 390,000 compounds screened, about 60 (0.02%) were called active. The entries come from a sample that favours actives as a whole. Values without a mark were called inactive. Rule as the data show it: active = activity change below about -50%; inconclusive = between about -30% and that limit; inactive = weaker than that.
% is scaled to controls: 0 for no effect and ±100 for the full control effect.

In this test the target is Mucolipin-1 (Homo sapiens) (UniProt Q9GZU1). The test can be described thus: qHTS for Inhibitors of the Human Mucolipin Transient Receptor Potential 1 (TRPML1).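 Also: stimulus is agonist 54-4 at its EC80 concentration.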 As to conditions: TRPML1-inducible cells, Ca2+ dye fluorescence, FDSS; active compounds read low; inhibition of EC80 agonist-evoked calcium signal. The source says: Mutations of human Mucolipin transient receptor potential 1 (TRPML1) cause type IV mucolipidosis (ML4), a devastating neurodegenerative disease in young children. […] Currently, there is no treatment for ML4. […] Under physiological conditions, TRPMLs regulate membrane trafficking by transducing information about PI(3,5)P2 levels into changes in juxtaorganellar Ca2+, thereby triggering membrane fusion/fission events in the late endocytic pathways (endolysosomal trafficking). In addition, TRPML1 mediates release of Fe2+ from late endosomes and lysosomes, which is essential for cellular iron metabolism. Thus, impaired ion (Ca2+ and Fe2+) homeostasis underlies lysosomal dysfunction and ML4 phenotypes. In ML4 cells, the problem is twofold. First, defective Ca2+-dependent membrane trafficking due to TRPML1-deficiency causes accumulation of lipids and other bio-materials in the lysosome. The second strike comes from the lysosomal iron overload (due to impairment of TRPML1's Fe2+ conductivity), which converts the accumulated materials into the nondegradable (resistant to lysosomal degradation) lipofuscin (also called aging pigment) in the lysosome. Lipofuscin accumulation dramatically compromises the functions of lysosomes.
Sequence of Mucolipin-1 (Homo sapiens) (Q9GZU1 whole entry, looked up, the tested form may be a part): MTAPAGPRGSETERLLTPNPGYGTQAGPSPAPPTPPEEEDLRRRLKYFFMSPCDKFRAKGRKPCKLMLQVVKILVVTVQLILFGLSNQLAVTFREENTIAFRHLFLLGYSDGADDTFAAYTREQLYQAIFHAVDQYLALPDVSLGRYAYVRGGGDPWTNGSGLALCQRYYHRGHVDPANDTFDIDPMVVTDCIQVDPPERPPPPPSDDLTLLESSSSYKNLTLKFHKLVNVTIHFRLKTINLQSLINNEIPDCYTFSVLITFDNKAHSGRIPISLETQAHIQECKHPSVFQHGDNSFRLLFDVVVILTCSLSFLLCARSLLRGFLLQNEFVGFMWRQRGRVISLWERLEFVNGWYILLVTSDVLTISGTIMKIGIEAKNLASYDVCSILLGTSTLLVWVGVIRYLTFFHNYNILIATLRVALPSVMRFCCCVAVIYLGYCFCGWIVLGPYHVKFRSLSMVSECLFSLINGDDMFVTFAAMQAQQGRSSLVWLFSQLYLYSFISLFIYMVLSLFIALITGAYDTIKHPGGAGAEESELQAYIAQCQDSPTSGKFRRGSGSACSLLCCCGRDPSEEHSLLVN
Niemann-Pick type C (NPC) disease is another lysosome storage disease (LSD) with severe neurodegeneration during the childhood. Currently, there is no cure for NPC. […] Thus, TRPML1 is likely to be an essential regulator of lysosome ion homeostasis. We specifically hypothesize that stimulating TRPML1's Fe2+/Ca2+ channel activity in the lysosome using synthetic agonists can alleviate neurodegeneration associated with ML4 or NPC.
To this end, a high throughput screen was developed in a miniaturized format to screen against the Molecular Libraries Small Molecule Repository (MLSMR) to find small molecules that act either as inhibitors or agonist against the TRPML1 channel.
NIH Chemical Genomics Center [NCGC]
NIH Molecular Libraries Probe Centers Network [MLPCN]
Assay Submitter (PI): Haoxing Xu, University of Michigan Ann Arbor
TRPML1-DL cells are dissociated from flasks, counted and, brought up to a density of 500,000 cells per mL of media containing a 1X Tet inducer. Using a Multidrop Combi, 3 uL of this cell solution is dispensed to each well of a 1536 TC treated, black, clear bottom hi base plate for a final cell density of 1,500 cells per well. The assay plates are incubated overnight (approximately 16 hours) at 37 degrees C and 5% CO2. Using a Multidrop Combi, 2 uL of ABD Ca8 no wash dye plus quencher is added to each well. The assay plates incubate at room temperature in the dark for 45-90 minutes. The assay plate is read on the FDSS using the following protocol: 10 second baseline read, 23 nL of compounds and controls are added using 1536 pintool, agonist read for 110 seconds, 1 uL EC80 addition (4 uM final 54-4 diluted in media), antagonist read for 110 seconds.
Consider `O=C(NCc1ccc(F)cc1)c1ccc2nc(N3CCCCC3)sc2c1`, for which the activity change, negative = inhibition was -15.1%.
For the compound `COc1ccc(Nc2ncc3c(n2)CCN(C(=O)OC(C)(C)C)C3)cc1`, the activity change, negative = inhibition is -8.96%.
The figure for `Cc1ccc2cccc(NC(=O)C(C)Oc3ccc(C)c(C)c3)c2n1` (stereo not given) is -1.63%; for `O=C(Nc1ccc(Br)cc1)c1cc2nc(-c3ccccc3)cc(-c3ccccc3)n2n1` it is 63.6%; for `Cc1ccc2ncc(C(=O)Nc3ccc(OC(F)(F)F)cc3)c(=O)n2c1` it is 4.29%.
The figure for `CCc1ccc(-n2nc(C)c3c(C)cc(=O)n(CC(=O)Nc4ccc(F)cc4C)c32)cc1` is 1.68%.
Under `Cc1ccc(Cl)cc1NC(=O)CSc1nc2ccccc2nc1Cc1ccccc1` stands 5.62%; under `CCOC(=O)c1cccc(NS(=O)(=O)c2cc(-c3cnc(C)o3)ccc2OC)c1`, 21%.
For the compound `CCNS(=O)(=O)c1cc(-c2nnc(Nc3cccc(C(F)(F)F)c3)c3ccccc23)ccc1C`, the activity change, negative = inhibition was -9.21%.
Under `COc1ccc(NC(=O)c2ccc3nc(CCc4ccccc4)oc3c2)c(OC)c1` stands 3.32%.
The figure for `Cc1cccc(C(=O)N2c3nc(-c4ccco4)nn3C3(CCCCC3)[C@@H]3CCCC[C@@H]32)c1` is -0.973%.
In the case of `COc1cccc(CNC(=O)c2cc(=O)[nH]c3ccc(S(=O)(=O)N4CCCCC4)cc23)c1`, the activity change, negative = inhibition was -1.14%.
Under `COc1ccc(Br)cc1C1C2C=CCC(C)C2C(=O)N1Cc1ccccc1` (stereo not given) stands 20.3%; under `CC(=O)N1CCCc2cc(S(=O)(=O)Nc3ccc(Cl)cc3F)ccc21`, 0.189%; under `Cc1cc(C)cc(NC(=O)Cc2csc(C)n2)c1`, 2.64%.
The figure for `CN1CCN(C2(CNC(=O)COc3ccc(C(C)(C)C)cc3)CCCCC2)CC1` is 16.1%.
Under `CC(=O)Nc1ccc(NC(=O)c2cc3sccc3n2Cc2ccc(F)cc2)cc1` stands 8.5%.
Consider `CCCn1c(=N)c(C(=O)NCc2ccccc2)cc2c(=O)n3cccc(C)c3nc21`, for which the activity change, negative = inhibition was -0.876%.
The figure for `COC(=O)c1scc(-c2ccc(C)cc2)c1S(=O)(=O)Nc1cc(Cl)c(OC)cc1OC` is 37.6%.
The figure for `Cc1ccc2c(=O)c(C(=O)c3ccc(F)cc3)cn(CC(=O)NC3CCCCC3)c2n1` is -15.9%; for `CCOC(=O)CSC1=Nc2ccccc2C2=NC(CCC(=O)NCc3ccc(F)cc3)C(=O)N12` (stereo not given) it is -10.5%; for `Cc1cccc(Cn2c(=O)n(CCC(=O)NCCc3ccc(Cl)cc3)c(=O)c3sccc32)c1` it is -20.1%.
As to `COc1cc(OC)c2c(c1C(CCN1CCCCC1)c1ccc(N(C)C)cc1)OC(=O)CC2c1ccc(N(C)C)cc1` (stereo not given), the activity change, negative = inhibition was -9.58%.
Under `Oc1ccc(Cl)cc1C1C=C(c2ccc3c(c2)OCO3)NC(c2c(F)cccc2Cl)N1` (stereo not given) stands -4.64%.
Under `COc1ccc(C2CC(O)(c3ccccc3)Oc3cc(C)cc(C)c32)cc1` (stereo not given) stands 9.65%; under `COc1ccc(N2C(=O)CS(=O)(=O)C23C(=O)N(Cc2ccc(C)cc2)c2ccccc23)cc1Cl` (stereo not given), 40.4%.
Under `Cc1cc(N2CCOCC2)nc2ccc(NC(=S)N3CCN(Cc4ccccc4)CC3)cc12` stands -15.7%; under `Cc1ccc(-c2cnc(C3CC3)o2)cc1S(=O)(=O)Nc1cccc(C)c1C`, 5.77%.
Take `CCc1ccc(S(=O)(=O)c2nnn3c2nc(NCc2ccccc2OC)c2cc(Cl)ccc23)cc1`: the activity change, negative = inhibition is 11.3%.
Under `CC1=C(C(=O)OCc2ccc(C)cc2)C(c2ccccc2Cl)CC(=O)N1` (stereo not given) stands 31.3%.
Under `COc1ccc(CCC(=O)NCc2ccc3c(c2)CCN3C(=O)c2ccc(F)cc2)cc1` stands -24.8%.
Under `COc1ccc(CNC(=O)c2cc3c(=O)[nH]c4ccccc4c3s2)cc1` stands -6.35%.
Turning to `Cc1c(C(=O)N2CCCC2)oc2c1-c1nn(CC(=O)NCc3ccc(OC(C)C)cc3)cc1CC2`, the activity change, negative = inhibition is 30.2%.
In the case of `Cc1cc(OCC(=O)NCC2(N(C)C)CCCCC2)cc(C)c1Cl`, the activity change, negative = inhibition was -7.81%.
Under `Cc1ccccc1CNC(=O)CSc1nnc(C)c2c(C)n(-c3ccccc3)nc12` stands 2.86%; under `CCOC(=O)c1ccc(-c2ccc(/C=C(\C#N)C(=O)Nc3ccc(OCC)cc3)o2)cc1`, 10.3%; under `COc1ccc(NC(=O)NC(C)c2c(-n3cccc3)sc(C)c2C)cc1OC` (stereo not given), 12.5%.
Under `COc1ccc(CC(=O)N2CC(=O)Nc3ccc(Br)cc3C2c2ccc(F)cc2)cc1OC` (stereo not given) stands 5.98%; under `CCN(Cc1ccccc1)S(=O)(=O)c1ccc2c(c1)CCCN2C(C)=O`, -2.82%.
Under `Cc1cc(NC(=O)c2ccc(-c3ccc(Cl)cc3)o2)cc(-c2nc3ncccc3o2)c1O` stands -5.56%; under `CCOC(=O)c1ccc(NC(=O)C2CC(=O)N(c3ccc(C(C)C)cc3)C2)cc1` (stereo not given), -2.44%.
Regarding `Cc1ccccc1NC(=O)Cn1c(=O)n(CCc2ccccc2)c(=O)c2ccccc21`, the activity change, negative = inhibition is -6.8%.
In the case of `Cc1ccc(C)c(N2CCN(C(=O)C3CCC(CNS(=O)(=O)c4cccs4)CC3)CC2)c1` (stereo not given), the activity change, negative = inhibition was 13.9%.
Under `Cc1nc(SCC(=O)N2CCN(c3ccccc3)CC2)[nH]c(=O)c1C` stands 14.8%.
As for `CSc1nc(=O)c2c(n1C)NC(=O)CC2c1ccccc1OC(C)C` (stereo not given), the activity change, negative = inhibition is -8.74%.
The figure for `COc1ccc(Br)cc1C1CC(=O)Nc2c1c(C)nn2-c1nc(C)cc(C)n1` (stereo not given) is -2.53%.
Under `COc1ccccc1-c1ccnc2[nH]n(-c3ccccc3)c(=O)c12` stands -0.876%; under `COC(=O)c1cccc(NS(C)(=O)=O)c1`, -60.5% (active); under `COc1ccc(NC(=O)CSc2nc3ncccc3[nH]2)c(OC)c1`, -10.8%.
Take `Cn1c(=O)c2c(nc(SCC(=O)Nc3ccc(F)cc3)n2Cc2ccc(Cl)cc2)n(C)c1=O`: the activity change, negative = inhibition was 3.84%.
With `COc1ccc(Cl)cc1S(=O)(=O)Nc1cccc(C(=O)O)c1`, the activity change, negative = inhibition is -0.499%.
Under `CCOC(=O)C1CCCN(Cc2nc(N)nc(Nc3ccc(C)cc3)n2)C1` (stereo not given) stands -0.383%; under `Cc1ccc(SCC(=O)Nc2ccc3oc(-c4ccccc4C)nc3c2)cc1`, 7.73%; under `Cc1ccc(Nc2nc(N)nc(CN3CCN(Cc4ccccc4)CC3)n2)cc1Cl`, -62.2% (active).
Under `CCOC(=O)C1CCN(C(c2ccc(F)cc2)c2sc3nc(-c4ccco4)nn3c2O)CC1` (stereo not given) stands -5.17%.
